Values joined by “and” are separate entries in the source; they are usually repeats but may differ in a detail not shown here. Equal values may be shown once. Results filed as inconclusive are left out. Active and inactive are the calls of the source. Unless noted, cut-off not given; nearly all actives show AC50 up to about 26 µM.
Key:
[1] = growth inhibition of DIPG glioma cells, dose response, cell-based, SU-DIPG-XVII, MIPE5.0, CellTiter-Glo, qHTS (AID 1347060); details: SU-DIPG-XVII viability, CellTiter-Glo ATP luminescence;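 on AC50: cells exposed to compound for 48 hours before viability readout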
[2] = growth inhibition of DIPG glioma cells, dose response, cell-based, SU-DIPG-XIII, MIPE4.0, CellTiter-Glo, qHTS (AID 1347061; cut-off not given, nearly all actives have AC50 up to about 37 µM;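 further: cells exposed to compound for 48 hours before readout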); details: SU-DIPG-XIII viability, CellTiter-Glo ATP luminescence
[3] = growth inhibition of DIPG glioma cells, dose response, cell-based, SU-DIPG-IV, MIPE4.0, CellTiter-Glo, qHTS (AID 1347063; cut-off not given, nearly all actives have AC50 up to about 30 µM;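 further: compound exposure lasted 48 hours before the viability readout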); details: SU-DIPG-IV viability, CellTiter-Glo ATP luminescence
[4] = growth inhibition of DIPG glioma cells, dose response, cell-based, SU-DIPG-XIII, MIPE5.0, CellTiter-Glo, qHTS (AID 1347064; cut-off not given, nearly all actives have AC50 up to about 23 µM;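 on AC50: cells exposed to compound for 48 hours before the viability read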); details: SU-DIPG-XIII viability, CellTiter-Glo ATP luminescence
[5] = viability loss in pontine glioma line – cell-based, SU-DIPG-XXV, MIPE5.0, CellTiter-Glo, qHTS, dose response (AID 1347065); details: CellTiter-Glo ATP luminescence;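 further: cells exposed to compound for 48 hours before ATP readout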
[6] = SU-DIPG-VI glioma cell viability, MIPE4.0 library, CellTiter-Glo luminescence, qHTS (AID 1347066; cut-off not given, nearly all actives have AC50 up to about 30 µM;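 further: cells exposed to compound for 48 hours before readout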); details: CellTiter-Glo ATP luminescence
[7] = JHH-DIPG-1 glioma cell viability, MIPE5.0 library, CellTiter-Glo luminescence, qHTS (AID 1347067); details: JHH-DIPG-1 glioma viability, CellTiter-Glo ATP luminescence;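 further: cells exposed to compound for 48 hours before readout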
[8] = SU-DIPG-XXV glioma cell viability, MIPE5.0 library, qHTS (AID 1347068; cut-off not given, nearly all actives have IC50 up to about 30 µM;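 on IC50: cells exposed to compound for 48 hours before viability readout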)
[9] = growth inhibition of DIPG glioma cells, dose response, cell-based, JHH-DIPG-1, MIPE4.0, CellTiter-Glo, qHTS (AID 1347062; cut-off not given, nearly all actives have AC50 up to about 27 µM;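 on AC50: cells exposed to compound for two days before readout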); details: JHH-DIPG-1 viability, CellTiter-Glo ATP luminescence
[10] = sensitizers of A549 cells to miR-34 induction, primary screen, imaging, A549 dox-inducible miR-34, nuclei and caspase counts (AID 1347080;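 active means compounds whose cell count with miR-34 switched on is under 0.7 times the count with it off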); details: A549 miR-34 inducible, Hoechst nuclei count, 48 h
[11] = survival rescue of mitochondrial mutant cells in low glucose, primary screen, MELAS cybrids, Rieske KO mouse fibroblasts, CellTiter-Glo (AID 1508586;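 active means mean z-score across replicates of 1.96 or higher in either the MELAS or the Rieske mutant cell line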;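 further: z relative to plate mean and SD of compound and empty wells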)
[12] = stronger effect = lower value, cell number ratio, induced over uninduced
[13] = measured here: relative caspase fold change +Dox/-Dox
[14] = measured here: total cells with miR-34 induction, stronger effect = lower value
[15] = measured here: total cells without miR-34 induction
[16] = MELAS cybrid survival, CellTiter-Glo 48 h, stronger effect = higher value
[17] = Rieske KO mouse fibroblast survival, CellTiter-Glo 72 h

C[C@](Cc1c[nH]c2ccccc12)(NC(=O)OC1C2CC3CC(C2)CC1C3)C(=O)NC[C@H](NC(=O)CCC(=O)O)c1ccccc1 (stereo partly specified)
inactive: outcome [1] | outcome [2] | outcome [3] | outcome [4] | outcome [5] | outcome [6] | outcome [7] | outcome [8]

c1cc(-c2sc(-c3ccncc3)c(-c3ccncc3)c2-c2ccncc2)ccn1
inactive: outcome [1] | outcome [2] | outcome [9] | outcome [5] | outcome [6] | outcome [7] | outcome [8]

CNC(=O)c1c(F)cccc1Nc1nc(Nc2cc3c(cc2OC)CCN3C(=O)CN(C)C)nc2[nH]ccc12
0.874: fold change [10, 13]
active: AC50 [1] 5.25 µM | AC50 [2] 0.235 µM | AC50 [3] 2.64 µM | AC50 [4] 0.934 µM | AC50 [5] 0.661 µM | AC50 [6] 0.0833 µM | AC50 [7] 3.32 µM | IC50 [8] 14.8 µM
-0.594: z-score [11, 17]
5320: cell count [10, 14]
inactive: fold change [10, 12] 0.926 | z-score [11, 16] -0.536
5750: cell count [10, 15]

CN(C)c1ccc(C2Nc3ccc4ccccc4c3C3=C2C(=O)CC(C)(C)C3)cc1Br (stereo unspecified)
inactive: outcome [1] | outcome [2] | outcome [9] | outcome [6] | outcome [7]

Cc1cccc(-c2[nH]c(C(C)(C)C)nc2-c2ccc3c(c2)OCO3)n1
inactive: fold change [10, 12] 0.974 | z-score [11, 16] -0.251
3590: cell count [10, 15]
0.464: fold change [10, 13]
3490: cell count [10, 14]
-1.59: z-score [11, 17]
active: AC50 [1] 3.72 µM | AC50 [2] 0.526 µM | AC50 [3] 6.62 µM | AC50 [4] 2.63 µM | AC50 [5] 2.95 µM | AC50 [7] 1.18 µM | IC50 [8] 3.72 µM

Cc1cc([C@@H](C)Nc2ccccc2C(=O)O)c2nc(N3CCOCC3)cc(=O)n2c1
active: AC50 [1] 16.6 µM | AC50 [2] 42.9 µM | AC50 [3] 12.1 µM | AC50 [4] 14.8 µM | AC50 [5] 14.8 µM | AC50 [6] 38.2 µM

O=C1CCCC2=C1C(c1[nH]ncc1Cl)N=C(Nc1nc3ccccc3o1)N2 (stereo unspecified)
inactive: outcome [1] | outcome [2] | outcome [9] | outcome [6] | outcome [7] | outcome [8]

C[C@]12CCC3=C4CCC(=O)C=C4CC[C@H]3[C@@H]1CC[C@@]2(O)CC#N
inactive: outcome [1] | outcome [2] | outcome [9] | outcome [5] | outcome [6] | outcome [7]

Nc1ccc(C(=O)c2cc3c(ccc4ccccc43)[nH]2)cc1
active: AC50 [1] 3.82 µM | AC50 [2] 23.5 µM | AC50 [9] 8.33 µM | AC50 [5] 2.15 µM | AC50 [7] 5.39 µM

Cc1ccc(C(C)(O)c2nc3ccccc3s2)c(C)c1 (stereo unspecified)
inactive: outcome [1] | outcome [2] | outcome [9] | outcome [4] | outcome [6] | outcome [7] | outcome [8]

CC(C)C[C@H](CC(=O)O)C(=O)N[C@@H](Cc1c[nH]c2ccccc12)C(=O)N[C@@H](C)c1ccccc1
active: AC50 [5] 16.6 µM
inactive: outcome [1] | outcome [2] | outcome [9] | outcome [7] | outcome [8]

Cc1ccc2c(c1)C(=O)[C@]1(O)CCN(c3ccccc3)C1=N2
6450 and 7900: cell count [10, 15]
active: AC50 [1] 14.8 µM
6020 and 6690: cell count [10, 14]
-2.56: z-score [11, 17]
0.749 and 0.315: fold change [10, 13]
inactive: outcome [2] | outcome [9] | outcome [6] | outcome [7] | outcome [8] | fold change [10, 12] 0.934 and 0.847 | z-score [11, 16] -0.292

CCNC(=O)[C@H]1O[C@@H](n2cnc3c(N)nc(NCCc4ccc(CCC(=O)O)cc4)nc32)[C@H](O)[C@@H]1O
inactive: outcome [1] | outcome [2] | outcome [9] | outcome [5] | outcome [6] | outcome [7] | outcome [8]

CCOC(=O)[C@@H](N)Cc1ccc(-c2cc(O[C@H](c3ccc(Cl)cc3-n3ccc(C)n3)C(F)(F)F)nc(N)n2)cc1
inactive: outcome [2]
active: AC50 [1] 11.8 µM | AC50 [3] 26.4 µM | AC50 [4] 20.9 µM | AC50 [5] 13.2 µM | AC50 [6] 16.6 µM | AC50 [7] 13.2 µM

CN(C)C(=O)c1ccc(S(=O)(=O)c2ccc(NC(=O)[C@@](C)(O)C(F)(F)F)c(Cl)c2)cc1
inactive: outcome [1] | outcome [2] | outcome [9] | outcome [7]

CCn1c(-c2nonc2N)nc2cncc(CNC3CCNCC3)c21
inactive: outcome [1] | outcome [2] | outcome [9] | outcome [6] | outcome [7] | outcome [8]

O=c1c(O)c(-c2cc(O)c(O)c(O)c2)oc2cc(O)cc(O)c12
0.188: z-score [11, 17]
8020 and 10100 and 10500: cell count [10, 15]
inactive: outcome [1] | outcome [2] | outcome [9] | outcome [5] | outcome [6] | outcome [7] | fold change [10, 12] 1.07 and 0.861 and 0.936 | z-score [11, 16] -0.358
8570 and 8710 and 9810: cell count [10, 14]
0.806 and 1.45 and 0.825: fold change [10, 13]

— PubChem BioAssay
